Measurements from PubChem BioAssay.
The source made the active and inactive calls. Unless noted, the rule behind the calls is not given here.

Experiments:
[1] = test system: Wnt5a (protein binding on small-molecule microarray); assay: Wnt5a binders on small-molecule microarray, primary screen, biophysical, 635/667 nm fluorescence (AID 1142); details: 635 nm fluorescence, higher = more signal;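 note: fluorescence read at 667 nm with signal to noise per printed feature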
[2] = cell viability in Huh7 cells, primary screen, cytotoxicity control for HCV replication inhibitor project, CellTiter-Glo luminescence, basal, 48 h (AID 1143); details: Huh7 HCV replicon, higher = more signal, called active from +8 up or from −8 down;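 note: Huh7 hepatoma cells carrying a hepatitis C replication reporter with no stimulus; test concentration not given here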
[3] = P. aeruginosa biofilm formation inhibitors, primary screen, PAO1 strain, BacTiter-Glo luminescence, LB-PBS (AID 1144); details: 12 h, higher = more signal
[4] = CREB reporter modulators without forskolin, primary screen, cell-based, PC12, CRE-LacZ reporter, unstimulated (AID 1145); details: no forskolin, luminescence, 4.5 h, higher = more signal, called active from +8 up or from −8 down
[5] = CREB reporter modulators under forskolin, primary screen, cell-based, PC12, CRE-LacZ reporter, forskolin-stimulated (AID 1146); details: luminescence, 4.5 h, higher = more signal, called active from +8 up or from −8 down;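 note: PC12 cells with 6xCRE LacZ reporter stimulated by forskolin 10 µM; beta-galactosidase reporter signal reflecting CREB driven transcription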
[6] = target: Streptavidin (Streptomyces avidinii) (UniProt P22629); assay: streptavidin binders on small-molecule microarray, primary screen, artefact control for SMM compound annotation, biophysical, 635/667 nm fluorescence (AID 1147); details: streptavidin binding, higher = more signal;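 note: signal reflects streptavidin binding to arrayed compounds as a control protein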
[7] = small-molecule binders of probe aInhba, primary screen, biochemical, small-molecule microarray, 635/667 nm fluorescence (AID 1148); details: higher = more signal;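 note: score merges 667nm spot fluorescence with signal-to-noise for antibody binding to printed compounds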
Torsin-1A (Homo sapiens) [8] = target: Torsin-1A (Homo sapiens) (UniProt O14656); assay: torsin A binders from cell lysate, primary screen, small-molecule microarray, wild-type, 635/667 nm (AID 1149); details: COS7 hTOR1A-WT lysate, 635 nm fluorescence, higher = more signal
Torsin-1A (Homo sapiens) [9] = target: Torsin-1A (Homo sapiens) (UniProt O14656); assay: small-molecule binders of mutant TOR1A in lysate, primary screen, cell lysate, small-molecule microarray, COS7 lysate, 635/667 nm fluorescence (AID 1150); details: COS7 hTOR1A mutant lysate, 635 nm fluorescence, higher = more signal;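 note: score pools 667 nm emission and signal to noise measuring lysate protein binding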
[10] = test system: Sonic hedgehog protein (Shh); assay: small-molecule binders of Shh protein, primary screen, biochemical, small-molecule microarray, 635/667 nm fluorescence (AID 1151); details: small-molecule microarray binding, 635 nm fluorescence; higher = more signal;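 note: Shh protein binding to compounds spotted on small-molecule microarray slides; score combines spot fluorescence intensity with signal-to-noise across triplicate slides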

Sequence of Torsin-1A (Homo sapiens) (O14656 whole entry, looked up): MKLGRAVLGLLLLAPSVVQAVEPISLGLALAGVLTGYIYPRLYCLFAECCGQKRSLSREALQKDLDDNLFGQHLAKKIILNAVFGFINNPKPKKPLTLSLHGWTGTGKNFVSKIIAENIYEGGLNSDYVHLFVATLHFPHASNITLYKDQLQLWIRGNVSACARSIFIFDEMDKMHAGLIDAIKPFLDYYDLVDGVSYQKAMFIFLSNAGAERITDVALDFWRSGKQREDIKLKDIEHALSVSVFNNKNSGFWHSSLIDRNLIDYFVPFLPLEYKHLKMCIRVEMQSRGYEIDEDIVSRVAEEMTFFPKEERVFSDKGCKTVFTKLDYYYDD
Sequence of Streptavidin (Streptomyces avidinii) (P22629 whole entry, looked up): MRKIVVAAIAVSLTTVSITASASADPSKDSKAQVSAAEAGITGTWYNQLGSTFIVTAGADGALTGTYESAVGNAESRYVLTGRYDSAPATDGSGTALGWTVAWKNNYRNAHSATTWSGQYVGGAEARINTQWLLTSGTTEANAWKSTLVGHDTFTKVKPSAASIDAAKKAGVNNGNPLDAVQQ

Compound	composite z-score [1]	z-score [2]	z-score [3]	z-score [4]	z-score [5]	composite z-score [6]	composite z-score [7]	composite z-score (Torsin-1A (Homo sapiens) [8])	composite z-score (Torsin-1A (Homo sapiens) [9])	composite z-score [10]
O=C1NC(=O)C2C1C=CC(C(O)c1ccc(I)cc1)N2Nc1ccccn1 (stereo not given)	-0.0488	0.886 (inactive)	-0.833 (inactive)	0.636 (inactive)	0.0542 (inactive)	0.242	-0.0216	0.282	0.239	-0.0484
COc1ccc(C(=O)Nc2cccc(CN3C(=O)[C@]4(O[C@H](CCn5cc(CCO)nn5)[C@@H]([Si](C)(C)c5ccc(OC)cc5)[C@@H]4C)c4ccccc43)c2)cc1	0.224	-7.97 (inactive)	-0.0511 (inactive)	0.963 (inactive)	-1.52 (inactive)	0.38	-0.0963	0.188	0.359	1.21
CC(=O)NCCCC[C@@H]1NC(=O)[C@H]2C[C@@H](C(=O)NCCCCCNC(=O)CS)[C@@H](c3ccc(O)cc3)N2C1=O	0.0736	-0.47 (inactive)	-0.589 (inactive)	-0.122 (inactive)	-0.112 (inactive)	-0.502	0.0391	0.261	-0.711	0.468
[N-]=[N+]=Nc1ccccc1[C@H]1OC(c2ccc(OCCCO)cc2)=N[C@@]1(Cc1ccccc1)C(=O)N1CCOCC1	0.267	-4.05 (inactive)	-0.622 (inactive)	-0.0341 (inactive)	-1.62 (inactive)	2.01	0.554	0.124	0.212	0.672
COCCOC(=O)N1C(=O)[C@@]2(c3cc(C#Cc4ccc(OC)cc4)ccc31)[C@H](c1ccc(O)cc1)N1[C@H](c3ccccc3)[C@H](c3ccccc3)OC(=O)[C@H]1[C@@H]2C(=O)Nc1nc2ccccc2s1	0.169	-1.07 (inactive)	-0.155 (inactive)	0.182 (inactive)	-0.0609 (inactive)	0.302	-0.11	0.277	0.226	1.76
COCC(=C=CC[C@H](O)c1ccccc1OCCO)CCO	0.0821	-0.231 (inactive)	-0.109 (inactive)	2.48 (inactive)	1.01 (inactive)	-0.193	0.115	0.871	0.542	1.09
COCCOC(=O)N1C(=O)[C@@]2(c3cc(C#CCCO)ccc31)[C@H](c1ccc(OCCO)cc1)N1[C@H](c3ccccc3)[C@H](c3ccccc3)OC(=O)[C@H]1[C@@H]2C(N)=O	0.711	-1.47 (inactive)	0.502 (inactive)	0.209 (inactive)	1.71 (inactive)	0.266	0.364	0.271	0.569	0.811
[N-]=[N+]=NCc1ccccc1[C@@H]1OC(c2ccc(OCCCO)cc2)=N[C@]1(CCS(=O)(=O)c1ccccc1)C(=O)N1CCCCC1	0.571	-2.09 (inactive)	0.406 (inactive)	5.06 (inactive)	0.243 (inactive)	1.19	0.531	0.292	0.447	-0.0529
CCC(CC)C(O)C1C=CC2C(=O)N(c3ccccc3)C(=O)C2N1Nc1ccccc1 (stereo not given)	0.213	-0.125 (inactive)	-1.63 (inactive)	1.01 (inactive)	-0.814 (inactive)	1.21	0.948	-0.0952	0.423	0.494
C=C(CCCC)/C(=C/C[C@@H](OC(C)=O)c1cccc(OCCO)c1)c1cnc2ccccc2c1	0.16	-0.82 (inactive)	-1.07 (inactive)	1.7 (inactive)	-0.307 (inactive)	0.0063	-0.154	1.17	0.762	2.05
CCOC(=O)C[C@H]1[C@H](OC(=O)c2ccc(C(=O)c3ccccc3)cc2)[C@@H](NC(=O)Cc2ccc(OC)cc2)c2cc(OCCCO)ccc2N1C(=O)c1ccc2ccccc2n1	0.112	0.0378 (inactive)	-0.193 (inactive)	0.745 (inactive)	-0.668 (inactive)	0.619	0.158	-0.202	0.561	0.671
NCCCCCCNC(=O)[C@H]1C[C@H]2C(=O)N[C@@H](Cc3ccccc3)C(=O)N2[C@H]1c1cccc(OCCO)c1	-0.0371	0.173 (inactive)	-0.687 (inactive)	-0.545 (inactive)	-0.711 (inactive)	1.09	-0.128	1.24	0.916	0.16
C#CCN(C/C=C/c1ccccc1)[C@H](CO)c1ccccc1	0.325	-3.79 (inactive)	-0.192 (inactive)	1.65 (inactive)	-0.121 (inactive)	0.41	-0.103	0.25	0.294	0.743
[N-]=[N+]=Nc1ccccc1C[C@]1(C(=O)NCc2ccccc2)N=C(c2ccc(OCCCO)cc2)O[C@H]1c1ccccc1N=[N+]=[N-]	0.933	-4.05 (inactive)	0.0249 (inactive)	1.77 (inactive)	-0.741 (inactive)	1.73	-0.156	0.109	0.286	-0.4
COc1ccc(C(=O)Nc2ccc(CN3C(=O)[C@]4(O[C@H](CC(=O)N5CCC[C@H]5CO)[C@@H]([Si](C)(C)c5ccc(OC)cc5)[C@@H]4C)c4ccccc43)cc2)cc1	0.156	-4.81 (inactive)	-0.00818 (inactive)	2.62 (inactive)	0.124 (inactive)	0.111	0.0785	0.585	0.421	2.05
COC(=O)C(CC#Cc1ccc2c(c1)[C@]1(C(=O)N2)[C@H](c2ccccc2OCCO)N2[C@H](c3ccccc3)[C@H](c3ccccc3)OC(=O)[C@H]2[C@@H]1C(N)=O)C(=O)OC	0.136	-5.98 (inactive)	0.502 (inactive)	-0.0515 (inactive)	1.02 (inactive)	1.5	1.26	0.412	0.434	0.111
COCCCNC(=O)[C@@]1(Sc2ccc(C)cc2)CC(=O)N(Cc2ccccc2Cl)[C@@H]1c1ccc(CO)cc1	0.349	-4.58 (inactive)	-0.915 (inactive)	-0.374 (inactive)	1.09 (inactive)	0.584	-0.0331	0.607	0.582	2.02
[N-]=[N+]=NCc1ccccc1[C@@H]1OC(c2ccc(OCCCO)cc2)=N[C@]1(CCS(=O)(=O)c1ccccc1)C(N)=O	1.2	-0.369 (inactive)	1.47 (inactive)	-0.128 (inactive)	-0.785 (inactive)	0.982	0.393	1.41	1.26	0.99
[N-]=[N+]=NCc1ccccc1[C@@H]1OC(c2ccc(OCCCO)cc2)=N[C@]1(CCS(=O)(=O)c1ccccc1)C(=O)N1CCOCC1	0.477	-4.07 (inactive)	-0.344 (inactive)	1.59 (inactive)	-1.08 (inactive)	1.5	0.351	0.796	0.947	-0.149
CCOc1cc(C(O)C2C=CC3C(=O)N(c4ccccc4)C(=O)C3N2Nc2ccc(C(C)C)cc2)ccc1O (stereo not given)	0.12	-1.15 (inactive)	-0.941 (inactive)	1.96 (inactive)	0.193 (inactive)	0.809	-0.0375	0.159	0.57	0.323
CC(C)(C)OC(=O)CC[C@@]1(C(=O)N2CCCCC2)N=C(c2ccc(OCCCO)cc2)O[C@@H]1c1ccccc1	0.94	-2.99 (inactive)	-0.34 (inactive)	1.66 (inactive)	0.127 (inactive)	1.82	0.283	0.766	0.912	-0.45
OCCCC1=CC(C2CC2)N(Cc2cccc(OC(F)(F)F)c2)CC1 (stereo not given)	-0.416	-0.28 (inactive)	0.129 (inactive)	0.0882 (inactive)	0.0103 (inactive)	-0.753	-0.213	-0.176	-0.773	1
CCCC=C(CCC)[C@@H](NS(=O)(=O)c1ccc(Cl)cc1)c1ccc(C(=O)OC)cc1	-0.16	-0.296 (inactive)	-0.382 (inactive)	-0.179 (inactive)	-0.146 (inactive)	0.997	-0.0011	0.771	1.38	-0.562
C=CC[C@]1(C(=O)N2CCOCC2)N=C(c2ccc(OCCCO)cc2)O[C@H]1c1ccccc1N=[N+]=[N-]	0.268	-4.25 (inactive)	-0.0153 (inactive)	-0.193 (inactive)	-1.78 (inactive)	0.883	0.122	0.35	0.705	-0.269
O[C@@H](Cc1ccccc1)[C@@H](/C=C/C1CC1)NCc1cccc(Cl)c1	-1.11	-3.2 (inactive)	-0.852 (inactive)	4.76 (inactive)	-0.426 (inactive)	-1	-0.21	-1.12	-0.447	-1
NCCCCCNC(=O)[C@H]1C[C@H]2C(=O)N3CCC[C@H]3C(=O)N2[C@H]1c1ccc(O)cc1	0.354	0.173 (inactive)	-0.12 (inactive)	0.285 (inactive)	0.165 (inactive)	1.23	0.336	1.66	1.09	1.65
CC(C)NC(=O)[C@@H]1c2ccccc2C(=O)N(C(C)C)[C@H]1c1ccc(CO)cc1	-0.152	0.245 (inactive)	1.28 (inactive)	0.441 (inactive)	0.0729 (inactive)	-0.977	-0.193	0.0645	2.08	-0.659
COc1ccc(CCNC(=O)[C@@]2(c3ccc([N+](=O)[O-])cc3)CC(=O)N(CC34CC5CC(CC(C5)C3)C4)[C@@H]2c2ccc(CO)cc2I)cc1	0.522	-5.87 (inactive)	-1.53 (inactive)	0.378 (inactive)	-0.107 (inactive)	-0.0522	-0.443	0.292	1.05	1.75
COc1cc2c(cc1O)C=[N+](Cc1cc3c(cc1Br)OCO3)CC2	-0.234	-2.14 (inactive)	-0.304 (inactive)	-0.671 (inactive)	0.945 (inactive)	-1.88	-0.154	-0.39	-0.945	-0.216
